Compound activity: PubChem, University of Kansas High Throughput Screening Laboratory
mHTT-CaM PPI inh = mHTT-calmodulin interaction abrogation. AlphaScreen His-mHTT/GST-CaM binding, luminescence. inhibition, % at 15 µM. 3.6% of 190,000 active. AID 1671202;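 further: 0% = both proteins with DMSO and 100% = one protein alone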
Pf apPOL inh = Pf-apPOL DNA polymerase inhibition. inhibition, % at 10 µM. 0.25% of 210,000 active. AID 1794808. Recombinant Pf-apPOL, molecular beacon fluorescence, 1.5 h
The depositor's hits bear a star; i = inactive; · = no result shown. Compounds with a hit are over-represented: about 3.5% of the library has one in this group of screens. No stated cut-off is given here; in the data, active means inhibition above about 50%; inactive means the rest.

SMILES | mHTT-CaM PPI inh | Pf apPOL inh
COc1ccc(C(O)CN2CCN(c3ccccc3C)CC2)cc1OC (stereo unspecified) | 7.4 | -2.7
CCOC(=O)c1ccc(NC(=O)N2CCCC2c2cc(C(C)C)no2)cc1 (stereo unspecified) | 5.9 | -7.9
COC(=O)c1cc(Nc2ccccc2)c2cc(F)ccc2n1 | -10.8 | -8.7
CCN1CCN(C2CCN(C(=O)c3ccc(OC)c(F)c3)CC2)C1=O | -16.3 | -5.8
Cc1ccc(/C=C/NC(=O)c2ccco2)cc1C | 76.7* | -3.9
COc1cc(/C=C2\SC(=N)N(c3ccc(F)cc3)C2=O)ccc1O | 9.0 | 4.4
CCCC(CCC)C(=O)N1CCc2c(c(C(=O)NCc3ccc4c(c3)OCO4)nn2C)C1 | 27.0 | -14.5
COc1ccc(CC(=O)Nc2cccc(Cl)c2)cc1 | -17.3 | -3.4
O=C(Nc1ccc(Cl)c(Cl)c1)NN1CCOCC1 | 5.7 | -0.1
Brc1ccc2c(c1)[C@@H]1C=CC[C@@H]1[C@H](c1ccncc1)N2 | -3.6 | ·
CCOc1ccc(Nc2nc(-c3ccc(C)c(C)c3)cs2)cc1 | 24.7 | -8.7
CCOc1ccc(NC(=O)C2Oc3ccccc3NC2=O)cc1 (stereo unspecified) | 3.7 | -1.3
CN1CCN(C2C3CC4CC(C3)CC2C4)CC1 (stereo unspecified) | -3.1 | 2.1
O=C(NC1CCCC1)C1CCCN(S(=O)(=O)N2CCCCCC2)C1 (stereo unspecified) | 13.0 | -6.0
Cn1nc(-c2nc(C3CC3)no2)c2c1CCN(S(=O)(=O)Cc1cccc(F)c1)C2 | 9.4 | -3.8
c1ccc(N2CCN(c3ccccc3)C2c2cccnc2)cc1 | 58.0* | -3.3
Cc1cccc(-c2cc(O)cc3sc(=O)oc23)c1 | 91.0* | 5.1
O=C(N/C(=C\c1ccc(Br)cc1)c1nc2ccccc2o1)c1ccco1 | 93.8* | -1.1
COc1cccc(C2CC(c3ccc(C)c(C)c3)=NC3(CCN(C(C)=O)CC3)N2)c1O (stereo unspecified) | 39.4 | 0.8
COc1cc(NC(=O)N2CCCC2c2ccc(F)cc2)cc(OC)c1OC (stereo unspecified) | -1.7 | -3.1
Cc1ccc(NC(=O)N2CCOc3ccccc32)c(C)c1 | -0.2 | -6.0
O=C(COc1ccc(F)cc1)NCC1(c2cccs2)CC1 | -17.1 | -0.6
CSc1ccc(C(Nc2ccccn2)c2ccc3ccc(C)nc3c2O)cc1 (stereo unspecified) | 78.0* | -8.6
Cc1ccc(-c2cc(C(F)(F)F)n3ncc(C(=O)N4CCCCC4)c3n2)cc1 | 2.0 | -1.9
COc1cc(C2C(C#N)=C(N)OC(C)=C2C(C)=O)c([N+](=O)[O-])cc1OC (stereo unspecified) | 57.2* | -5.2
SMILES | mHTT-CaM PPI inh | Pf apPOL inh
O=C(CSc1ccccc1)Nc1cccc(C(=O)c2ccccc2)c1 | -17.0 | 3.0
N#CC(=Cc1c(Cl)cccc1Cl)S(=O)(=O)c1ccc(Cl)cc1 | · | -4.7
CCOc1ccc(S(=O)(=O)N=C2C=C(Nc3ccc(O)cc3)C(=O)c3ccccc32)cc1 | 94.0* | -0.2
Cc1ccccc1C(=O)N1CCC(CCOc2ccccc2)CC1 | 24.0 | -5.4
O=C1CC[C@@H](OCc2ccccc2)CCN1CC[C@H](Sc1ccccc1)c1ccccc1 | 59.4* | -0.7
COCCCNC(=O)C1CCN(Cc2cc3ccccc3n2Cc2ccccc2)CC1 | 93.0* | 2.7
O=C1CSC(c2cn(-c3ccccc3)nc2-c2ccc(Cl)cc2)N1Cc1ccco1 (stereo unspecified) | 90.0* | -6.0
Cc1cc(C(=O)Nc2nc(-c3ccccn3)cs2)on1 | 99.8* | -241.7
CN(C)c1ccc(C(O)(c2ccc(N(C)C)cc2)c2ccc(N(C)C)cc2)cc1 | 100.3* | -7.2
O=C(O)/C=C/c1cccc(N=Cc2ccc([N+](=O)[O-])o2)c1 | 71.0* | -1.5
CC(=O)Nc1ccc(S(=O)(=O)Nc2ccc(Oc3ccccc3)cc2)cc1 | 86.6* | -22.2
Cn1c(CC2CCN(C(=O)c3ccc(C(F)(F)F)cc3)C2)nc2cccnc21 (stereo unspecified) | 22.9 | -6.1
CCn1cc(-c2ccn[nH]2)cn1 | 1.1 | ·
Cc1cc(C)cc(-n2c(CN3CCN(C(=O)Nc4ccccc4)CC3)nc3cccnc32)c1 | 10.2 | 1.6
COc1ccc(-c2cc3ccc(O)c(CN4CCCCC4)c3oc2=O)cc1 | -31.3 | -202.3
Cn1nc(C(=O)NCc2ccc(F)cc2)c2c1CCN(C(=O)c1c(F)cccc1F)C2 | 8.7 | -13.9
COc1ccccc1-n1cc(-c2ccccc2)nc1SCC(=O)Nc1ccc(F)cc1 | 57.0* | 1.4
CC(=O)Nc1nonc1N1C(=N)S/C(=C\c2ccc(-c3ccc(F)cc3)o2)C1=O | 62.0* | -3.2
CC1CCN(C(=O)C2CCN(c3nc4cccnc4s3)CC2)CC1 | -0.5 | -3.8
CC(=O)N(C)C1=C(N2CCCC2)C(=O)c2ccccc2C1=O | 15.1 | -3.3
COc1ccc(NC(=O)Cc2nnc(NC(=O)Nc3ccc(C)c(C)c3)s2)cc1 | 13.7 | -2.0
COc1cccc(CC(=O)N2CCC3(CC2)NC(=O)N(Cc2ccc(C)cc2)C3=O)c1 | 14.1 | -1.9
COc1ccc(NC(=O)C2CCN(c3cc(N4CCCC4)ncn3)CC2)cc1Cl | 53.8* | -6.4
CC(C)CCNC(=O)N1CC2CCCN2c2ccccc21 (stereo unspecified) | 55.9* | -2.9
CC1C(=O)N(Cc2cn(CCC3OCCCO3)nn2)CCS(=O)(=O)N1Cc1ccc(-c2cccc(N(C)C)c2)cc1 (stereo unspecified) | 39.5 | -1.6
SMILES | mHTT-CaM PPI inh | Pf apPOL inh
COCCN=C1Nc2ccccc2NC12CCCN(C(=O)c1cc(F)ccc1F)C2 (stereo unspecified) | 17.5 | -4.3
O=C1CC(c2cccc([N+](=O)[O-])c2)CC2=C1C(c1ccc(Cl)cc1)Nc1ccccc1N2 (stereo unspecified) | 58.0* | 12.4
O=C(O)c1cncc(-c2ccccc2)c1 | · | 79.9*
COc1ccc(-c2ccc(CCC(=O)O)n2-c2ccc(OC)cc2OC)cc1 | 49.0 | -2.7
Cc1ccc(Nc2nccc(C3CCCN(C(=O)C(C)(C)C)C3)n2)cc1 (stereo unspecified) | 38.6 | -2.9
O=C(O)C#Cc1ccc([N+](=O)[O-])cc1 | -3.5 | -11.9
CSc1ccccc1NC(=O)CCCS(=O)(=O)Cc1ccccc1 | -10.1 | -5.7
O=C(NCCNC(=O)c1ccc(N2CCOCC2)nn1)c1ccc(NC(=O)C2CC2)cc1 | -12.4 | -7.5
COc1ccc(C(=O)N2CCN(c3ccc([N+](=O)[O-])c(NC4CC4)c3)CC2)cc1 | 34.6 | -6.7
COc1ccc(C=C2Oc3cc(C)c(CN4CCN(C)CC4)c(O)c3C2=O)cc1 | 79.4* | 13.0
CCCCN(C)C(=O)c1cc2c(s1)CN(C1CC1)C2 | 24.7 | -2.5
COc1cccc(N(C(C)=O)C2=C(N3CCCC3)C(=O)c3ccccc3C2=O)c1 | 98.6* | -12.4
COc1ccc(N2C(N)=C(C#N)C(c3ccc(F)cc3)C3=C2CC(C)(C)CC3=O)cc1 (stereo unspecified) | 13.0 | 0.1
O=C1c2ccccc2C(=O)N1c1cccc(-c2csc(=Nc3ccccc3)n2CCO)c1 | 31.0 | -1.3
CC(C)C1C(=O)N(Cc2cn(Cc3ccco3)nn2)CCS(=O)(=O)N1Cc1ccc(-c2ccccc2)cc1 (stereo unspecified) | 72.9* | -1.4
O=C(Nc1ccc2c(c1)OCO2)c1ccc(Br)cc1 | -0.3 | -1.1
O=C1N(Cc2cc(=O)n3ccccc3n2)c2ccccc2C12OCCCO2 | 52.0* | -7.9
CCc1c(C2CCN(C(=O)c3ccc(OC)nc3)CC2)noc1N | -7.5 | -1.6
